# Measured values taken from the supplement of paper PMC10681739.
# Columns and labels:
# ETS1 [1] = biological target: T1, ETS1 (UniProt P14921); assay: ETS1 binding intensity (PBM fluorescence), ETS1 alone (arbitrary fluorescence units); higher = stronger binding; conditions: ETS1 concentration 1 nM; RUNX1 concentration 0 nM
# T1 sequence: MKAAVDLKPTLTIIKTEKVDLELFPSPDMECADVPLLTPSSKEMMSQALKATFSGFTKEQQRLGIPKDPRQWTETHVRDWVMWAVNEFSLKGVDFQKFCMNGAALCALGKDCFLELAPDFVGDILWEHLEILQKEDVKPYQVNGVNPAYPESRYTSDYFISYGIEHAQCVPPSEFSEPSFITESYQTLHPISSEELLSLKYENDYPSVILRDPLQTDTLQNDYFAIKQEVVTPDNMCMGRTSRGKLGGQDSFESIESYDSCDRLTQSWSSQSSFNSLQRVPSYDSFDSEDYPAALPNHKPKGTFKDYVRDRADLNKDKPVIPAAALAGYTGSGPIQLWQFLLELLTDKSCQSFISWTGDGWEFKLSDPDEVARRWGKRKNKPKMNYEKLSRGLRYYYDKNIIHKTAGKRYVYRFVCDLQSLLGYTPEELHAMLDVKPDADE
# RUNX1 [2] = biological target: RUNX1 (UniProt Q01196); assay: RUNX1 binding intensity (PBM fluorescence), RUNX1 alone (arbitrary fluorescence units); higher = stronger binding; conditions: RUNX1 concentration 2 nM; ETS1 concentration 0 nM
# RUNX1, sequence (Q01196 whole entry): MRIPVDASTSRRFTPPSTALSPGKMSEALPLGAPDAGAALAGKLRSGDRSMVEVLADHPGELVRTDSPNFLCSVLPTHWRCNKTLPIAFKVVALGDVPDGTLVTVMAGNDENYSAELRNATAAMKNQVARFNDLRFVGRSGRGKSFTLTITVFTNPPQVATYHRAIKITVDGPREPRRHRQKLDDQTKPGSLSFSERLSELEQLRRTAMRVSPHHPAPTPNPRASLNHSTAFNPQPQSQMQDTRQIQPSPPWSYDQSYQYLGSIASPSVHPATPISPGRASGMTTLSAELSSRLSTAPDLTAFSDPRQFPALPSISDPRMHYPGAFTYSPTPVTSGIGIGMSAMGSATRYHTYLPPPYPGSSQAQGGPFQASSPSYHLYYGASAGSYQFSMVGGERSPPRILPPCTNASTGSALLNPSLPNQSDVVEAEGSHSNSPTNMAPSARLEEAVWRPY
# Experimental: (§1)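 Cooperative gcPBM on 36-bp genomic probes with neighbouring ETS1 and RUNX1 sites. Recombinant human RUNX1 (2 nM) was incubated alone or with ETS1 (25 nM) and detected with anti-RUNX1 antibody plus Alexa488 secondary. Values are medians over 4 replicate spots; the RUNX1+ETS1 data were normalised to the RUNX1-only data. The probes sit in constant array flanks that are not printed.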
# ETS1 [3] = biological target: T1, ETS1; assay: ETS1 binding intensity (PBM fluorescence) in presence of RUNX1, normalised to ETS1-only experiment (arbitrary fluorescence units); higher = stronger binding; conditions: ETS1 concentration 1 nM; RUNX1 concentration 25 nM
# RUNX1 [4] = biological target: RUNX1 (UniProt Q01196); assay: RUNX1 binding intensity (PBM fluorescence) in presence of ETS1, normalised to RUNX1-only experiment (arbitrary fluorescence units); higher = stronger binding; conditions: RUNX1 concentration 2 nM; ETS1 concentration 25 nM
# Experimental: as §1
# 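Throughout, for RUNX1 binding intensity (PBM fluorescence) in presence of ETS1, normalised to RUNX1-only experiment: Full-length recombinant human ETS1 or RUNX1 bound to double-stranded 36-bp genomic probes on microarrays, detected by protein-specific primary antibody and Alexa488 secondary, spot fluorescence as median of four replicate spots.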
# 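Throughout, for RUNX1 binding intensity (PBM fluorescence), RUNX1 alone: Full-length recombinant human RUNX1 bound to double-stranded 36-bp genomic probes on a high-density microarray, scored as Alexa488 fluorescence per spot via anti-RUNX1 antibody, median of four replicate spots.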
Sequence,ETS1 binding intensity (ETS1 [1]),RUNX1 binding intensity (RUNX1 [2]),ETS1 binding intensity (ETS1 [3]),RUNX1 binding intensity (RUNX1 [4])
CGTGGCGGAAGCCGCGGGGACTGCGGGGGCGGAGTG,537,924,528,893
GCGGGGCGCAGGAAGCGGGGCGAAACCACTGTTGGC,1040,753,1550,1010
GAGGAGGAAAGCGGAAGCGCTGCCCGCAGTGGTAGG,4260,651,8570,1270
GCCATCCAGGAAGTACAGACTCCCTGACCGCACTGA,1030,1140,5400,2110
GCAGAGAGGAGGGGATGTGGTTTCACAGCTTGCTCC,422,835,1720,937
TTTATCATGAATGCAGGATGTGGGCAAACTCATGAC,2860,814,5910,1140
GACCTGGGCAGGAAGAGCGGCATGTGGGGCCCCCTG,875,714,795,874
GACTCTTCCGGCCCAGAGCTTTCGGAGTGCGGTTGC,399,858,704,2130
CCCCCTGAACATCCGGGGCCTTTTAACCGCCCACGG,1290,937,1690,1790
TCGTGAAAAAGGAAGTGGATAAAGTGGTTACGGCAA,2040,792,3260,1460
GCTGCAAGGCGGAAGCAGCGCGGTCGGACGGGCATG,1650,721,2400,997
GAGGACTTCCGGGTGGGTGTGATATCTGCGGGCCCG,848,760,677,1940
AACATCCTGTGTAAAGAGAATTGAATGTGGTTTTCT,559,821,1360,2600
GGTGACACGGCCGGCTTCCTGCCGCAGAGCTCCTGG,719,768,639,1040
CCAGCTACACAGGATGCTGCGGTGGGCGGAATGCTC,2160,801,9170,1970
CAGGCTGCTTCCGGCGCGCGGCAGAGCGGTCAGAGC,990,714,1160,1700
TTGGCTTTGTGTTTCCGCGGTGTTGGTAGAGTCTCG,418,875,482,980
AAGGCGGAGGAAGGGAAAATTGTGGTTGGGCAGAGG,511,835,742,887
ATCTTACCCCGGAAATGACAACAGTGCCGCAAACTG,7580,906,10400,1620
CTGTGAGGCGGAAGTGGCGGGCTCTGTGGGCGCAAG,3860,703,8270,1430

Sequence,ETS1 binding intensity (ETS1 [1]),RUNX1 binding intensity (RUNX1 [2]),ETS1 binding intensity (ETS1 [3]),RUNX1 binding intensity (RUNX1 [4])
CTCCCCCTTTTTTTCCTGTGGTTTCATTGCATGTTG,454,6430,566,4190
ACTTGACTTCCTGTGGGGTGTGTGGTGTCTGCACTT,940,798,901,2010
GAGCTAGCCACTTCCTCCCCCACAACTACACCCAGG,814,976,914,3420
CCGCGCCGCTTCCTCCAGACACCGCAAGGGGGTGCT,325,893,446,1660
GAAGCAGACAGGAAGTGGGTCTGAGCGGTGGAGGGA,7670,690,8610,1910
TGGATGGCAAGCAACGGAAACCGCAAACAGGGCTGT,1700,15600,6230,26600
ACCATATCCTGAGAATGAACCATGTGGTGGATGCAC,519,795,487,1270
AGTCAGCAGAGAGGAAGTGGTTAGTCCTGCCTTGAA,2240,742,4900,1870
CCCTGCCATTTCCTGCCCAATACCGCGTATGCAACT,1630,1780,1700,4240
CTGCGAGCTCAGAACGGAAACCACAGCAACTACCGT,2170,1070,4260,1550
GTGAGTCACTTCCTGACCATGTGGGTTTTTGGTACG,568,823,937,2090
AGTTGGTTCCTTCCGGTGGGTTTGTGGGCTTGGGGT,1400,763,2230,1880
GCGCCCCGCTTCCGGGGCCGCCCTAAACCGCGGCCG,944,1520,2870,3790
GACCCGGCCCGCCCCTTCCGGCCGCAGCGCGGGGCA,704,952,817,1490
GAAACCCCATGGGCAGGATGTGGGTGAGCTGTCTGG,3380,742,5020,1280
GACTCCATTTCCCGTCGGCTCGCGGTGGGAGCGCCG,417,981,453,1900
ACCACGAGCCCAGGATGCGGTTTATGCGCTGTCGGG,699,2660,2890,4230
AGAACAAAACAGGAAATAGTGGTTTGCAAAAATATA,5780,736,8400,1730
GGGCCCACATCCGGCGCGCGCAACCGCAGCCTACTG,1120,2530,6540,13100
